Results from the supplement of paper PMC11219838.
Unmarked numbers belong to inactive results.

Tested on: Caenorhabditis elegans dauer (daf-2(e1370))
Assay: proportion of mobile C. elegans dauer larvae relative to DMSO control (fraction of DMSO control); higher = more viable, less nematicidal, active = 0.63 or less; extreme values may be limits of the assay
Conditions: 60 µM; 5 days; temperature: 20 °C
How it was run: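 Compound was added by pinning to 60 µM final, giving 0.6% v/v DMSO, in 96-well plates containing about 20 C. elegans dauers per well in liquid NGM. These dauers came from synchronized larvae held on MYOB plates with E. coli OP50 for 48 h at 25 °C. Plates were sealed and shaken at 200 rpm at 20 °C for 5 days. Under a dissection microscope, the proportion of mobile worms was scored relative to DMSO wells, and two biological replicates were averaged.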

Row | SMILES | proportion of mobile C. elegans dauer larvae
1 | CCOC(=O)c1ccc(OCc2nc(-c3cccs3)no2)cc1 | 1
2 | O=C(CSc1nnc(-c2ccccc2)o1)Nc1ccccc1C(F)(F)F | 1
3 | CCOc1ccccc1-c1nnc(SCC(=O)NC(C)CC)o1 (stereo not drawn) | 1
4 | Cc1ccc(-c2nc(-c3ccncc3)no2)c(Cl)c1 | 1
5 | c1cc(-c2noc(C34CC5CC(CC(C5)C3)C4)n2)ccn1 | 1
6 | COc1ccc(-c2nnc(SCC(=O)Nc3ccccc3F)o2)cc1 | 1
7 | Cc1ccc(OCc2nc(-c3ccccc3)no2)cc1C | 1
8 | CC1Cc2ccccc2N1C(=O)CSc1nnc(-c2ccccc2)o1 (stereo not drawn) | 1
9 | Cc1[nH]c2ccc(-c3nnc(SCC(=O)NCc4ccc(F)cc4)o3)cc2c1C | 1
10 | CCOc1cc(C#N)ccc1OCc1nc(-c2cccs2)no1 | 1
11 | O=C(CSc1nnc(-c2ccccc2)o1)Nc1cccc(Br)c1 | 1
12 | NC(=O)COc1ccccc1-c1nc(-c2ccccc2Cl)no1 | 1
13 | CCc1cccc(CC)c1NC(=O)CSc1nnc(-c2ccccc2OC)o1 | 1
14 | O=C(CSc1nnc(-c2ccc(Cl)cc2)o1)NCc1ccccc1 | 1
15 | C=CCSc1nnc(-c2ccc(Br)cc2)o1 | 1
16 | Cc1ccc(OCc2nc(-c3ccc(Br)o3)no2)cc1C | 1
17 | O=C(CSc1nnc(-c2ccc(Cl)cc2)o1)Nc1nccs1 | 1
18 | CCNC(=O)c1ccccc1-c1nc(-c2ccc(F)cc2)no1 | 1
19 | Cc1ccccc1OCc1nc(-c2cccs2)no1 | 1

Row | SMILES | proportion of mobile C. elegans dauer larvae
20 | Cc1cc(C)c(NC(=O)CSc2nnc(-c3ccc(Br)cc3)o2)c(C)c1 | 1
21 | CCN(CC)C(=O)CSc1nnc(-c2ccc(Cl)cc2Cl)o1 | 1
22 | Cc1ccccc1-c1noc(COc2ccc(Cl)cc2Cl)n1 | 1
23 | Clc1ccccc1-c1noc(-c2cccnc2)n1 | 1
24 | COc1ccc(-c2noc(CSc3nc(C)cc(C)n3)n2)cc1 | 1
25 | COc1ccc(-c2nnc(SCc3ccccc3)o2)cc1 | 1
26 | O=C(CSc1nnc(-c2cccc(Cl)c2)o1)Nc1ccccc1 | 1
27 | COc1ccc(-c2noc(C34CC5CC(CC(C5)C3)C4)n2)cc1 | 1
28 | O=C(Nc1ccc(-c2noc(COc3ccccc3)n2)cc1)c1ccc(F)cc1 | 1
29 | Cc1ccccc1-c1noc(CSc2nc3ccccc3[nH]2)n1 | 1
30 | Cc1cccc(C)c1NC(=O)CSc1nnc(-c2ccncc2)o1 | 1
31 | CCOc1cc(-c2nc(-c3ccc(C)nc3OCC)no2)cc(OCC)c1OCC | 1
32 | CCOC(=O)c1sc(NC(=O)CSc2nnc(-c3ccc(Cl)cc3)o2)c(C#N)c1C | 1
33 | COc1ccccc1NC(=O)c1ccccc1-c1nc(-c2ccccc2F)no1 | 1
34 | CCCCCOC(=O)CSc1nnc(-c2ccc(Cl)cc2Cl)o1 | 1
35 | Cc1ccc(-c2nc(-c3ccc4c(c3)OCO4)no2)cc1 | 1
36 | CCOc1ccc(NC(=O)CSc2nnc(-c3ccncc3)o2)cc1 | 1
37 | Cc1ccc(OCc2nc(-c3ccncc3)no2)c(Br)c1 | 1
38 | COc1cccc(-c2noc(-c3ccc(C)cc3)n2)c1 | 0 (active)
